Common to all, as to conditions: concentration: 10 µM; 24 h
The subject of assay [1] is HCC1569. Description: cell number relative to DMSO (% of DMSO); higher = more cells (less growth inhibition / toxicity). Put shortly:
(§1)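 Cell number or H1.0 nuclear intensity appears as percent of the plate control, based on the median of replicates. Measurements came from HCC1569 and TDF cells exposed in triplicate to compounds at 10 µM for 24 h at 37 °C, then imaged in six fields per well at ×10. Positional effects were smoothed out of HCC1569 values.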

Assay [2] deals with TDF. The description is as above. The essentials:
as §1

Assay [3] has as its system TDF. Description: H1.0 immunofluorescence intensity relative to DMSO (% of DMSO); higher = stronger H1.0 induction, active = 120 or more. Put shortly:
as §1

In assay [4] the test system is HCC1569. Description: H1.0 immunofluorescence intensity relative to DMSO (% of DMSO); higher = stronger H1.0 induction, active = 140 or more. The essentials:
as §1

Structures are written as SMILES.
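For H1.0 immunofluorescence intensity relative to DMSO in this document: TDF is a line of transformed human dermal fibroblasts of mesenchymal origin.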
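For cell number relative to DMSO in this document: TDF denotes transformed human dermal fibroblasts of mesenchymal origin.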

`COc1cccc(C(=O)NCCN2CCN(c3ccc(Cl)cc3)CC2)c1`: the cell number worked out at 101 in the assay with HCC1569 [1] and 109 in the assay with TDF [2]. The H1.0 immunofluorescence intensity is 94.5 (inactive) in the assay on TDF [3] and 92.3 (inactive) in the assay on HCC1569 [4].

Take `CCCCCCCCCCCCCCCC(=O)NCC(COP(=O)([O-])OCC[N+](C)(C)C)OCC` (racemic) [rac-2-Ethoxy-3-hexadecanamido-1-propylphosphocholine]: the figures for the cell number in the assay with HCC1569 [1] and with TDF [2] were 96.1 and 96.3, respectively. Moreover, the H1.0 immunofluorescence intensity in the assay with TDF [3] is 97.5 (inactive); with HCC1569 [4], 104 (inactive).

With `CCCCCCCCC=CCCCCCCCC(=O)NCCc1ccc(O)c(O)c1` [Oleoyl dopamine], the cell number came to 98.1 with HCC1569 [1] and 88.4 with TDF [2]. Moreover, the H1.0 immunofluorescence intensity is 103 (inactive) in the assay with TDF [3] and 118 (inactive) with HCC1569 [4].

Take `C=C1C(=CC=C2CCCC3(C)C2CCC3C(C)CCCC(C)C)CC(O)CC1O` (stereo unspecified) [Alfacalcidol]: the figures for the cell number in the assay on HCC1569 [1] and in the assay with TDF [2] were 100 and 101, respectively. The H1.0 immunofluorescence intensity is 96.5 (inactive) in the assay on TDF [3] and 101 (inactive) in the assay on HCC1569 [4].

With `CNCCCC1c2ccccc2C=Cc2ccccc21.Cl` [Protriptyline hydrochloride], the cell number in the assay on HCC1569 [1] amounted to 92.7; with TDF [2] it was 99.5. Also, the figures for the H1.0 immunofluorescence intensity in the assay on TDF [3] and in the assay with HCC1569 [4] were 109 (inactive) and 117 (inactive), respectively.

For the compound `CC(C=CC1=C(C)CCCC1(C)C)=CC=CC(C)=CC(=O)O` [13-cis-retinoic acid], the cell number was 102 in the assay on HCC1569 [1] and 100 in the assay on TDF [2]. Further, the H1.0 immunofluorescence intensity in the assay on TDF [3] is 88.5 (inactive); in the assay with HCC1569 [4] it was 123 (inactive).

In the case of `CCCSc1ccc2nc(NC(=O)OC)[nH]c2c1` [Albendazole], the cell number in the assay on HCC1569 [1] came out at 61.4; in the assay on TDF [2] it was 9.62. In addition, the H1.0 immunofluorescence intensity in the assay with TDF [3] was 149 (active); in the assay on HCC1569 [4], 176 (active).

Regarding `COc1ccnc(CS(=O)c2nc3ccc(OC(F)F)cc3[nH]2)c1OC` (stereo unspecified) [Pantoprazole], the values for the cell number in the assay with HCC1569 [1] and with TDF [2] were 100 and 105, respectively. The H1.0 immunofluorescence intensity with TDF [3] was 102 (inactive); with HCC1569 [4], 103 (inactive).

Regarding `O=C1Nc2cc(Br)ccc2C1=C1N=c2ccccc2=C1NO` [GSK-3 Inhibitor IX], the cell number in the assay with HCC1569 [1] worked out at 56.3; in the assay on TDF [2], 70.1. Also, the H1.0 immunofluorescence intensity with TDF [3] is 112 (inactive); in the assay with HCC1569 [4] it was 222 (active).
